Source: PubChem BioAssay (National Center for Advancing Translational Sciences (NCATS))
HCV inhibitor: blocks hepatitis C virus | Potency, µM (series often up to 41.8 µM), for the others: at the highest dose activity change, negative = inhibition, actives largely listed as inhibitors | AID 651820 | actives 3.4% (n = 340,000) | Huh7.5.1 HCVcc-Cre infection, luciferase reporter, 44 h; further: potency means the concentration at half of the fitted maximal effect
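Cells seeded at 1,000/well and cultured 4 h, then compounds added followed by HCVcc-Cre virus (~0.5 moi). After 44 h further culture, luciferase substrate was added, plates held 15 min at room temperature, and luminescence read for 15 sec.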
LASV entry inh: inhibitors of Lassa virus binding or cell entry | Lassa virus pseudotype entry inhibition, cell reporter | Potency, µM (highest dose often 37.9 µM), without a hit: at the highest dose activity change, negative = inhibition, actives largely listed as inhibitors | actives 1.2% (n = 300,000) | AID 540256; calls by dose curve; tested in HEK293 cells; further: potency means the concentration at half of the fitted maximal effect; nearly all actives have a fitted effect of over 50% in size
HCMV antiviral: inhibitors of human cytomegalovirus. HFF cells, HCMV-luciferase reporter, 72 h; hits give low values. activity change, negative = inhibition, % at 57.5 µM. actives 4.5% (n = 410,000). AID 1259415; in the data active means activity change below about -60%; inconclusive means no clear call, values can overlap the other calls; inactive means above about -39%
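Compounds were evaluated in HFFs infected with an HCMV luciferase reporter virus (MOI 1 PFU/cell). Luciferase in lysates collected 72 h post infection served as the replication measure.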
Marburg entry inh: inhibitors of Marburg virus binding or cell entry. actives 1.8% (n = 300,000). Potency, µM (titrated, usually from 37.8 µM), for the others: at the highest dose activity change, negative = inhibition, most hits filed as inhibitors. Marburg virus pseudotyped entry inhibition, cell reporter; calls by dose curve; tested in HEK293 cells; further: potency means the concentration at half of the fitted maximal effect
Pf growth 48h: inhibits P. falciparum growth in the first generation, 48 h; actives 5.9% (n = 310,000); Potency, µM (highest dose often 28.7 µM), for inactives: at the top dose activity change, negative = inhibition, hits mostly inhibitors; P. falciparum luciferase growth in erythrocytes, 48 h; further: potency means the concentration at half of the fitted maximal effect
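A one-generation exposure of luciferase-tagged malaria parasites in RPMI 1640/Albumax erythrocyte culture, 37 C and 5% CO2. Inhibition is inferred from decreased luminescence after adding detection reagent.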
Pf growth 96h: inhibits malaria parasite growth, 96 h | AID 504834 | actives 6.9% (n = 320,000) | Potency, µM (top dose mostly 28.7 µM), for inactives: top-dose activity change, negative = inhibition, usual class: inhibitors | P. falciparum luciferase reporter growth, 96 h; further: potency means the concentration at half of the fitted maximal effect
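Infected RBCs, 2% Hct / 0.05% parasitemia final; luciferase-reporter P. falciparum; cpd 96 h, 37 C, 5% CO2; luciferase detection reagent; luminescence.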
* = called active by the depositor; ? = inconclusive; nt = no result given; [ ] = another dose, or the depositor's remark. Shown are actives, neighbours in structure and some others; about 14% of the full set was active somewhere. Unless noted, the call rests on the fitted dose curve; in most records, active means well fitted inhibition curve with a large enough effect; inconclusive means small, poorly fitted or top-dose-only effect, or another doubt; inactive means no such curve, though single readings can be large or run the other way. On the % scale 0 is the no-effect control and ±100 the full control effect.

SMILES | HCV inhibitor | LASV entry inh | HCMV antiviral | Marburg entry inh | Pf growth 48h | Pf growth 96h
O=S(=O)(c1ccc(Br)cc1)N1CCN(c2cc(-c3ccccc3)nc3ncnn23)CC1 | ? | ? | ? | ? | -20% | -10%
N#CC1=C(SCC(=O)NC23CC4CC(CC(C4)C2)C3)NC(=O)C(C#N)C12CCCCC2 (stereo unspecified) | ? | -27% | -66* | ? | ? | ?
CCCCc1nn2c(=O)cc(COC(=O)c3ccco3)nc2s1 | nt | 6%[46.1 µM] | 3 | nt | nt | nt
COc1ccc(OC)c(-c2csc(NC(=O)Cc3ccc(OC)c(OC)c3)n2)c1 | ? | ? | -18 | 4%[46.1 µM] | -8% | -19%
O=C(CCCN1C(=O)/C(=C/c2ccccc2Cl)SC1=S)NNC(=O)c1ccccc1 | -10% | ? | ? | ? | ? | 1.9µM*
N#C/C(=C\c1ccc([N+](=O)[O-])o1)c1nc2ccccc2[nH]1 | ? | nt | -94* | -1% | 14% | -11%
COc1ccc(CNC(=O)C2CC(c3cccc([N+](=O)[O-])c3)=NO2)cc1 (stereo unspecified) | ? | nt | 120 | nt | 78% | 131%
CCCN1CCC(N2CCCC(C(=O)O)C2)CC1 (stereo unspecified) | 4% | -18% | -60* | 7%[14.2 µM] | 10% | 27%
CCc1ccc(NC(=O)C(CC)Sc2nc3cc4c(cc3c(=O)n2Cc2ccco2)OCO4)cc1 (stereo unspecified) | ? | ? | ? | ? | nt | 2.6µM*
CN(Cc1nc2ccccc2n1C)S(=O)(=O)c1ccc(F)cc1 | 0% | 11% | -28 | ? | 23% | 4.7µM*
CCOC(=O)c1c(-c2ccccc2)csc1NC(=O)C1CCCO1 (stereo unspecified) | 10µM* | -21% | 10 | -19% | -7% | 1%
COC(=O)c1cc2sc(C)cc2n1Cc1nc(-c2ccc(C)cc2)oc1C | nt | nt | -29 | 14%[46.1 µM] | nt | nt
COc1cccc(CN(C)Cc2nc(C3CC3)no2)c1 | -3% | nt | 46 | nt | 75% | 12µM*
Cc1ccccc1C1=NC(C(F)(F)F)(C(F)(F)F)c2c(n(C)c(=O)n(C)c2=O)N1 | ? | -8% | ? | -3% | ? | ?
CCOC(=O)C1NNN2C3CCCCC3C(N3CCN(C4CCCCC4)CC3)NC12 (stereo unspecified) | nt | nt | nt | 5%[46.1 µM] | nt | nt
COc1ccc(C(=O)CC2(O)C(=O)N(Cc3ccccc3)c3ccc(Br)cc32)cc1 (stereo unspecified) | nt | -20%[46.1 µM] | 9 | -27%[46.1 µM] | nt | nt
Clc1ccc(CSc2nnc(-c3ccncc3)s2)cc1 | -6% | -3% | 4 | ? | ? | -23%
N#CCCN1CCN(CCC#N)C1=S | 4% | 4%[46.1 µM] | 1 | 4% | nt | nt
C[C@H](NC(=O)OCc1ccccc1)C(=O)OCN1C(=O)c2ccccc2C1=O | nt | nt | nt | -6% | nt | nt
COc1ccccc1NS(=O)(=O)/C=C/c1ccccc1 | 0% | 7% | -25 | -3% | -6% | 8.3µM*
COc1ccc(OC)c(-c2csc(NC(=O)Cc3cccs3)n2)c1 | ? | 0.32µM* | 34 | -8% | -18% | -14%
CC(C)(C)c1ccc(S(=O)(=O)N2CCN(CC(=O)NC(=O)NC3CCCCC3)CC2)cc1 | -1% | -28% | -19 | ? | -21% | 2.9µM*
COc1nc(N2CCCCCC2)nc(N2CCCCCC2)n1 | 10µM* | 15% | ? | -9% | 2% | -27%
Cc1cc(N/N=C/c2ccc(Cl)cc2Cl)nc(NCc2ccccc2)n1 | ? | -16% | -25 | ? | 0.33µM* | ?
O=[N+]([O-])c1ccc(NC(c2ccccc2)c2ccc3cccnc3c2O)cc1 (stereo unspecified) | ? | ? | -97* | 1.4µM* | nt | nt
SMILES | HCV inhibitor | LASV entry inh | HCMV antiviral | Marburg entry inh | Pf growth 48h | Pf growth 96h
CCOc1ccc(NC(=O)Cc2coc3ccc(C)cc23)cc1 | nt | ? | -8 | -12%[46.1 µM] | nt | nt
O=c1[nH]c2cc3c(cc2cc1CN(CCc1ccccc1)C(=S)NCCCN1CCOCC1)OCCO3 | ? | nt | 8 | nt | nt | nt
CCCCNC(=O)c1ccc(NC(=O)C2CCCO2)cc1 (stereo unspecified) | 0% | 3% | -90* | 14% | 57% | 17%
Cc1cccc(C(=O)Nc2ccccc2C(=O)OCc2cc(=O)n3nc(C4CC4)sc3n2)c1 | nt | 16%[46.1 µM] | -1 | nt | nt | nt
COCCN(CCOC)c1ncnc2c1c(-c1ccccc1)cn2-c1ccc(C)c(Cl)c1 | nt | -3%[46.1 µM] | ? | nt | nt | nt
CNc1cc(-c2ccc(OC)c(OC)c2)ncn1 | nt | nt | 95 | nt | nt | nt
